55 molecules from PubChem BioAssay AID602310 (National Center for Advancing Translational Sciences (NCATS), 2012) can be followed below.

The campaign covered roughly 410,000 compounds. About 310 (0.076%) were called active. Not shown: some 2% with an inconclusive outcome. The entries come from a sample that favours actives as a whole. Unmarked numbers belong to inactive results. Calls follow the shape of the dose curve; as a rule, active = well fitted curve in the direction sought with a large enough effect; inconclusive = small, poorly fitted or top-dose-only effect; inactive = flat fitted curve, though single readings scatter.
% is scaled to controls: 0 for no effect and ±100 for the full control effect; potency is read from the fitted curve at half-maximal effect.

DNA dC->dU-editing enzyme APOBEC-3G (Homo sapiens), sequence (Q9HC16 whole entry, looked up): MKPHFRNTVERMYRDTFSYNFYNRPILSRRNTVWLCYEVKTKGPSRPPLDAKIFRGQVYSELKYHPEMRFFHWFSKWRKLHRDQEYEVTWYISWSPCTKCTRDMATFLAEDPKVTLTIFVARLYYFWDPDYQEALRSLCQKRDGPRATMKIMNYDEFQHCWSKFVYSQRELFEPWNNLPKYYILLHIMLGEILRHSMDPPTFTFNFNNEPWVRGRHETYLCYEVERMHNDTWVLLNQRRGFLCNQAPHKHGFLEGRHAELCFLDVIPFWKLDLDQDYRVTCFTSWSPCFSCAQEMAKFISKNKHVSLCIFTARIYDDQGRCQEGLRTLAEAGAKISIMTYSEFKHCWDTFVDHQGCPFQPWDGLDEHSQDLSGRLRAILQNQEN

The assay has as its target DNA dC->dU-editing enzyme APOBEC-3G (Homo sapiens) (UniProt Q9HC16). The experiment in a line: qHTS for Inhibitors of Vif-A3G Interactions: qHTS. Also: nearly all actives have a fitted effect of over 60% in size.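 As to activity, negative = active: hits raise eYFP signal because A3G escapes Vif-driven loss.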 Conditions: HeLa A3G-eYFP + Vif (tagged APOBEC3G with the HIV-1 protein that degrades it), YFP fluorescence, overnight; series mostly up to 46.1 µM; activity, negative = active: at the top concentration. From the text:
The recent discovery and characterization of host restriction factors, which provide a potent defense to invading retroviruses, has provided new targets for antiviral drug development. APOBEC3G (A3G) and APOBEC3F (A3F) are potent cytidine deaminases that block HIV-1 replication; HIV-1 expresses the Vif protein, which counteracts A3G and A3F by binding to them and inducing their proteasomal degradation. The Vif-A3G and Vif-A3F interactions provide two potential targets for development of small molecules which can interfere with the ability of Vif to degrade A3G or A3F. […] To identify inhibitors that can interfere with Vif mediated degradation of A3G and A3F, we have developed Hela cell lines that stably express A3G or A3F tagged with eYFP at the C-terminal end (A3G-eYFP or A3F-eYFP, respectively) and Vif. In the absence of an inhibitor, Vif induces degradation of A3G-eYFP and A3F-eYFP, and the cells are not fluorescent. In the presence of an inhibitor, it is expected that Vif will be unable to degrade A3G-eYFP and/or A3F-eYFP, resulting in an increase in yellow fluorescence. In this assays Vif A3G was screened against the Molecular Library Small Molecule Repository (MLSMR). NIH Chemical Genomics Center [NCGC] NIH Molecular Libraries Probe Centers Network [MLPCN] MLPCN Grant: MH093245 Assay Submitter (PI): Vinay Pathak, National Cancer Institute
5 uL of 700 cells/well of A3G-YFP cells are dispensed into black, clear bottom plates. The plates are incubated overnight at 37 deg C. 23 nL of compounds are added by pintool. The plates are incubated overnight at 37 deg C and then read on the TTP Acumen (Ex 488/ Em 500-530).
Background: In qHTS, concentration-response curves come from the screen itself.
For the molecule `Cc1ccccc1CSCCNC(=O)C1CCN(S(=O)(=O)Cc2ccccc2)CC1`, the “activity, negative = active” value is 2.97%.

Consider `CN(C)c1cccc2ccccc12`, for which the “activity, negative = active” value is 3.02%.

For `CC(C)(C)C1CCC(NC(=O)c2cnn3c2NC(=C2CC2)C=C3C(F)F)CC1` (stereo not given), the “activity, negative = active” value was 2.17%.

`CN(C)c1ccc(/C=C/c2c3ccccc3nc3ccccc23)cc1`: the “activity, negative = active” value was -16.4%.

As for `Brc1cccc[n+]1Cc1cccc(C[n+]2ccccc2Br)c1`, the “activity, negative = active” value is -5.54%.

Regarding `COc1ccc(CCNC(=O)c2ccc(CSCc3ccc(C)cc3)o2)cc1OC`, the “activity, negative = active” value is 4.58%.

In the case of `COc1cc(OC)c(OC)cc1/C=C1\C=Cc2ccccc21`, the “activity, negative = active” value was -27.6%.

Consider `CCCn1ccc2c(OCC(=O)NCc3ccc(F)cc3)cccc2c1=O`, for which the “activity, negative = active” value was -0.319%.

On to `COc1ccc(CNC(=O)Cn2nnc(-c3ccc(S(C)(=O)=O)cc3)n2)cc1`, for which the “activity, negative = active” value was 2.9%.

As to `CN(C)CCCn1c(SCCN2C(=O)c3ccccc3C2=O)nc2ccccc2c1=O`, the “activity, negative = active” value was 0.0321%.

With `Nc1nc(N)c(N=O)c(N)n1`, the “activity, negative = active” value was -0.374%.

As to `COc1cccc(NC(=O)Cn2c(=O)cc(C)c3c(C)nn(-c4cccc(F)c4)c32)c1`, the “activity, negative = active” value is 0.977%.

Consider `N#CC1=C(N)Oc2c(sc3ccccc23)C1c1ccco1` (stereo not given), for which the Potency is 11.2 µM (active).

With `Cc1ccc(C(=O)COC(=O)C(Cc2c[nH]c3ccccc23)NC(=O)c2ccc(Br)cc2)cc1` (stereo not given), the “activity, negative = active” value was 2.11%.

In the case of `COc1ccc(/C=C/c2ccccn2)cc1OC`, the “activity, negative = active” value was 0.196%.

On to `CCc1ccc(S(=O)(=O)n2ccnc2)cc1`, for which the “activity, negative = active” value was 0.941%.

For the molecule `CCCNC(=O)C1CCN(c2nc3ccc(C)cc3[nH]2)CC1`, the “activity, negative = active” value is 0.307%.

For the molecule `CCCN(CCC)c1nc2c(C)cccn2c(=O)c1/C=C1/SC(=S)N(Cc2ccco2)C1=O`, the Potency was 3.16 µM (active).

For `Cc1csc[n+]1CCC1CCCCC1`, the “activity, negative = active” value is 1.21%.

Consider `COc1ccc(CC(=O)NCCc2sc3nc(-c4ccc(OC)cc4)nn3c2C)cc1`, for which the “activity, negative = active” value is 7.95%.

For the molecule `CCOc1ccccc1C(=O)NCc1ccc2c(c1)CCN2C(=O)c1ccc(F)cc1`, the “activity, negative = active” value was 0.357%.

`CCOc1ccc(N(CC)S(=O)(=O)N2CCCC(C(=O)NCc3ccc(Cl)cc3)C2)cc1` (stereo not given): the “activity, negative = active” value is 3.88%.

For `CCOc1ccccc1NC(=O)CN1CCN(S(=O)(=O)c2ccc(Br)cc2)CC1`, the “activity, negative = active” value was 1.45%.

Regarding `COc1ccc(CCN2C(=O)N(c3cccc(OC)c3)C(=O)C2CC(=O)Nc2ccccc2)cc1` (stereo not given), the “activity, negative = active” value was 3.95%.

Regarding `CC(C)(C)n1ncc2c(=O)n(Cc3ccc(C(=O)c4ccccc4)cc3)cnc21`, the “activity, negative = active” value is -0.656%.

Turning to `CCOC(=O)c1cc2c(=O)n3ccccc3nc2n(CC2CCCO2)c1=NC(=O)c1ccccc1Br` (stereo not given), the “activity, negative = active” value is -6.1%.

Turning to `COc1cc2c(=O)c(S(=O)(=O)c3ccc(C(C)C)cc3)cn(Cc3ccccc3C)c2cc1OC`, the “activity, negative = active” value was -1.18%.

`CCOC(=O)c1c(C)[nH]c(C)c1S(=O)(=O)NCC(=O)NCc1cccc(C)c1`: the “activity, negative = active” value was -0.939%.

Consider `O=C(COC(=O)c1ccccc1OCCOc1ccccc1)Nc1cccc(Br)c1`, for which the “activity, negative = active” value is 0.386%.

In the case of `Cc1ccc2nc(/C(C#N)=C/c3ccc(-c4ccc(C(=O)OC(C)C)cc4)o3)[nH]c2c1`, the Potency was 2 µM (active).

On to `CSc1n[nH]c(-c2ccco2)n1`, for which the “activity, negative = active” value is -3.31%.

In the case of `N#Cc1ccc[n+](CC(=O)c2ccc(F)cc2)c1`, the “activity, negative = active” value was -2.66%.

Consider `CCCCn1c(CNC(=O)C23CC4CC(CC(C4)C2)C3)nnc1SCC(=O)Nc1ccc(C)cc1`, for which the “activity, negative = active” value is -0.393%.

With `COc1ccc(OC)c(NC(=O)CSc2nc3ccccc3nc2N2CCCCC2)c1`, the “activity, negative = active” value was -8.14%.

As for `C(=Nc1ccc(/C=C/c2ccnc3ccccc23)cc1)c1cc2c3c(c1)CCCN3CCC2`, the “activity, negative = active” value is 2.24%.

In the case of `O=C(O)C1=C/C(=C/C=[N+]2c3cc(O)c(O[C@H]4OC(CO)[C@@H](O)[C@@H](O)[C@@H]4O)cc3C[C@@H]2C(=O)[O-])C[C@H](C(=O)O)N1` (stereo not given in full), the “activity, negative = active” value was 1.5%.

For `Cc1ncc(CO)c(/C=N/NC(=O)c2cccc(S(=O)(=O)N3CCCC3)c2)c1O`, the “activity, negative = active” value was -0.256%.

`CCOc1n[nH]c(-c2ccccc2)n1`: the “activity, negative = active” value is 3.57%.

On to `O=C(O)c1c(Br)c(Br)c(Br)c(Br)c1C1c2ccc(O)cc2Oc2cc(O)ccc21`, for which the “activity, negative = active” value was 3.84%.

Consider `O=C(OC12CC3CC(CC(C3)C1)C2)c1ccc(NCc2cc(O)ccc2O)cc1`, for which the Potency was 6.31 µM (active).

As to `CN(C)C1=C2C=CC=CC2/C(=C2/C=Cc3ccccc32)C=C1` (stereo not given), the “activity, negative = active” value was -6.13%.

With `CCN(CC)C(=O)CSC(Nc1cccc(F)c1)=C(C#N)C#N`, the Potency was 12.6 µM (active).

On to `C[N+]1(CC(=O)c2cccs2)CCOCC1`, for which the “activity, negative = active” value is 1.57%.

`Cc1ccc(Cn2cnc3c(cnn3C(C)(C)C)c2=O)c(F)c1`: the “activity, negative = active” value is -1.28%.

On to `COc1ccccc1/C=C/c1nc(C#N)c(NC(C)c2ccccc2)o1` (stereo not given), for which the “activity, negative = active” value was 0.452%.

In the case of `Cc1ccc(Cl)cc1N1CCN(C(=O)c2cn(C)c3ccc(S(=O)(=O)N(C)C4CCCCC4)cc3c2=O)CC1`, the “activity, negative = active” value was 0.271%.

With `Cc1c(Cl)cccc1NC(=O)CCS(=O)(=O)c1ccc2c(c1)oc(=O)n2C`, the “activity, negative = active” value is 1.33%.

For `COc1cc(OC)c(NC(=O)c2c3c(nn2C)-c2ccccc2SC3)cc1Cl`, the “activity, negative = active” value was 3.23%.

Turning to `CCN1CCN(c2ccc(/C=C/c3ccnc4ccccc34)cc2)CC1`, the “activity, negative = active” value is 1.79%.

On to `CNCCCOc1cc2nc(N3CCCN(C)CC3)nc(NC3CCN(C)CC3)c2cc1OC`, for which the “activity, negative = active” value was 2.66%.

Take `Cc1[nH]c2ccccc2c1C(=O)C(=O)N(C)c1ccccc1`: the “activity, negative = active” value is 0.569%.

Consider `O=S(=O)(c1cccc(C(F)(F)F)c1)N1CCN(c2nc(-c3cccs3)nc3ccccc23)CC1`, for which the “activity, negative = active” value is 0.472%.

Regarding `O=C(CSc1ncc(S(=O)(=O)c2ccc(Br)cc2)c(=O)[nH]1)Nc1ccc2c(c1)OCCO2`, the “activity, negative = active” value is -0.105%.

In the case of `Cc1ccc(C=O)cc1Cl`, the “activity, negative = active” value is 0.329%.

Consider `Cc1oc2c(c1C(=O)Nc1ccc(F)c(F)c1)C1=NCCN1C=N2`, for which the “activity, negative = active” value is 2.52%.
